Results: PubChem BioAssay (NCATS)
Results filed as inconclusive are left out. The source made the active and inactive calls. The call rests on the fitted dose curve; in most records, active means well fitted inhibition curve with a large enough effect; inconclusive means small, poorly fitted or top-dose-only effect; inactive means flat fitted curve, though single readings scatter. *1 amine or outer side, *2 acyl side, *3 side chain or, on linkers, in order; H or OH if unused. Where a SMILES comes first, the peptide text is derived from it. Bridges are numbered along the chain shown (N, C = ends). [ ]: non-standard residue; d: D form. The star is where a group is joined. ξ: configuration not given here. X10 = NC1=NCCC(C(N[*:1])C(=O)[*:2])N1; ΔAla(3-NHCONH2) = NC(=O)NC=C(N)C(=O)O; ξβ3hOrn = NCCCC(N)CC(=O)*; Dap = NC[CH](N)C(=O)O
On the % scale 0 is the no-effect control and ±100 the full control effect; potency means the concentration at half of the fitted maximal effect.

What follows are compounds tested on HaCat (assay: Cytotoxic Profiling of Annotated Libraries Using Quantitative High-Throughput Screening (AID 1296008; further: nearly all actives have a fitted effect of over 60% in size)). Details: Five cell lines viability, CellTiter-Glo ATP luminescence, 48-72 h; max response: active compounds read low.
Method in brief: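 Cytotoxicity was measured as CellTiter-Glo ATP luminescence, read after 10 min at room temperature. Compound treatment of the cells lasted 48 or 72 hr at 37 degrees Celsius in a qHTS format.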
For `Nc1ccc(C(=O)OCC(O)CO)cc1` (centres undefined), the max response was -8.17% (inactive).
In the case of `NCCCC(N)CC(=O)NCC1NC(=O)C(CO)NC(=O)C(N)CNC(=O)C(C2CCN=C(N)N2)NC(=O)C(=CNC(N)=O)NC1=O` (stereo not drawn) (H-[Dap]S[Dap](ξβ3hOrn)[ΔAla(3-NHCONH2)][X10]; lactam 1-C; configuration not given here), the max response is reported as -10.9% (inactive).
`COc1cc(C(=O)OC(COCCC(C)C)CN2CCOCC2)cc(OC)c1OC` (centres undefined) was tested, and the max response was -1.64% (inactive).
In the case of `CC(CC(C#N)(c1ccccc1)C(C)C)N(C)C` (centres undefined), the outcome is reported as “inactive”.
`Oc1ccccc1` was tested, and the outcome was “inactive”.
With `CCN(CC)CC(=O)Nc1c(C)cccc1C(=O)OC` the outcome was “inactive”.
For `CC[C@@]1(O)C(=O)OCc2c1cc1n(c2=O)Cc2c-1nc1ccccc1c2/C=N/OC(C)(C)C`, the Potency was 42.2 nM (active).
For `C[C@H]1C[C@H](O)c2ccsc2S1(=O)=O`, the max response was 2.62% (inactive).
With `CC(=O)c1cc2ccccc2s1` the max response was -0.924% (inactive).
`CO[C@@H]1[C@@H](O[C@@H]2O[C@H](C)[C@@H](O[C@H]3C[C@@](C)(O)[C@@H](O)[C@H](C)O3)[C@H](N(C)C)[C@H]2O)[C@@H](CC=O)C[C@@H](C)[C@@H](O[C@@H]2CC[C@H](N(C)C)[C@@H](C)O2)/C=C/C=C/C[C@@H](C)OC(=O)C[C@H]1OC(C)=O` was tested, and the outcome was “inactive”.
In the case of `NS(=O)(=O)c1ccc(N2CCCCS2(=O)=O)cc1`, the outcome is reported as “inactive”.
`COc1cc(/C=C/C(N)=O)cc(OC)c1OC` was tested, and the max response was 2.61% (inactive).
`CCOC(=O)C(=O)c1csc(NC=O)n1` was tested, and the max response was 4.32% (inactive).
In the case of `O=C(Oc1ccccc1)c1ccccc1O`, the outcome is reported as “inactive”.
